Screening data as filed in PubChem BioAssay.
A selection: hits, their analogues and other compounds. The true share with any hit is near 15%.
Sm TGR inh: qHTS Assay for the Inhibitors of Schistosoma Mansoni Peroxiredoxins; Schistosoma mansoni thioredoxin glutathione reductase (TGR), Q962Y6; purified TGR, DTNB reduction, TNB absorbance 405 nm; Potency, µM (titrated, usually from 114 µM), without a hit: at the top dose activity change, negative = inhibition, usual class: inhibitors; hit rate 3% among 360,000; AID 485364, 2010; note: potency is the fitted concentration of half-maximal effect; % is set by controls: 0 for no effect and ±100 for the full control effect; nearly all actives have a fitted effect of over 60% in size
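TGR 20 nM + NADPH 100 uM (dispensed conc.), cpd preinc 15 min RT; start with NADPH (500 uM addition) then DTNB (15 mM addition). Kinetic TNB absorbance, 405 nm filter. Four-parameter Hill fit across titration.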
Pf growth 48h: Primary qHTS for delayed death inhibitors of the malarial parasite plastid, 48 hour incubation. P. falciparum luciferase growth in erythrocytes, 48 h. Potency, µM (titrated, usually from 28.7 µM), for inactives: at the top dose activity change, negative = inhibition, actives largely listed as inhibitors. hit rate 5.9% among 310,000. AID 504832, 2011; note: potency is the fitted concentration of half-maximal effect; % is set by controls: 0 for no effect and ±100 for the full control effect
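Luciferase-expressing parasites in RBCs, 2% Hct / 0.1% parasitemia final; RPMI 1640 + 0.5% Albumax; 37 C, 5% CO2, one generation; luminescence read-out, lower signal = inhibition.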
HCMV antiviral: qHTS Assay for inhibitors of the human cytomegalovirus (HCMV); HFF cells, HCMV-luciferase reporter, 72 h; active compounds read low; activity change, negative = inhibition, % at 57.5 µM; hit rate 4.5% among 410,000; AID 1259415, 2018; in the data active = activity change below about -60%; inconclusive = no clear call, values can overlap the other calls; inactive = above about -39%; note: % is set by controls: 0 for no effect and ±100 for the full control effect
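Two compound doses tested in HFFs infected with HCMV-luciferase, MOI 1 PFU/cell, 72 h at 37C. Lysate luminescence read with OneGlo; data normalized against buffer-only and 10uM Salinomycin inhibitor controls.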
HCV inhibitor: qHTS Assay for Inhibitors of Hepatitis C Virus (HCV); hit rate 3.4% among 340,000; Huh7.5.1 HCVcc-Cre infection, luciferase reporter, 44 h; Potency, µM (titrated, usually from 41.8 µM), without a hit: at the top dose activity change, negative = inhibition, hits mostly inhibitors; AID 651820, 2012; note: potency is the fitted concentration of half-maximal effect; % is set by controls: 0 for no effect and ±100 for the full control effect
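A cell-based infection assay in which seeded cells (1,000 per well) receive test compound after 4 h, are inoculated with HCVcc-Cre at approximately 0.5 moi, and are incubated 44 h before luminescence detection.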
Pf growth 96h: Primary qHTS for delayed death inhibitors of the malarial parasite plastid, 96 hour incubation; AID 504834, 2011; hit rate 6.9% among 320,000; P. falciparum luciferase reporter growth, 96 h; Potency, µM (series often up to 28.7 µM), without a hit: at the highest dose activity change, negative = inhibition, actives largely listed as inhibitors; note: potency is the fitted concentration of half-maximal effect; % is set by controls: 0 for no effect and ±100 for the full control effect
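Parasite growth measured via integrated firefly luciferase reporter in P. falciparum. Infected erythrocytes at 2% hematocrit, 0.05% parasitemia final were treated 96 hours at 37 C under 5% CO2, and luminescence was read.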
SARS PLP yeast: qHTS of Yeast-based Assay for SARS-CoV PLP; S. cerevisiae expressing SARS-CoV PLpro, growth rescue; Potency, µM (titrated, usually from 32.9 µM), without a hit: top-dose activity, positive = growth rescue, hits mostly activators; hit rate 0.19% among 330,000; calls by dose curve; note: potency is the fitted concentration of half-maximal effect; 0% is about no effect; nearly all actives have a fitted effect of over 55% in size
The depositor's hits bear a star; ? = inconclusive; . = not tested or not shown; [ ] = another dose, or the depositor's remark. Unless noted, calls come from the whole dose curve; as a rule, active = well fitted curve in the direction sought with a large enough effect; inconclusive = small, poorly fitted or top-dose-only effect, or another doubt; inactive = no such curve, though single readings can be large; an effect the other way counts as inactive or inconclusive.

SMILES	Sm TGR inh	Pf growth 48h	HCMV antiviral	HCV inhibitor	Pf growth 96h	SARS PLP yeast
COc1ccccc1NC(=O)NC1CCS(=O)(=O)C1 (stereo not drawn)	-3%	39%	0	1%	56%	-1%
COc1cccc(C(=O)N(Cc2ccco2)Cc2cc3cccc(C)c3[nH]c2=O)c1	3%	-29%	-19	-24%	-28%	8%
O=C(CN1CCC(C(O)(c2ccccc2)c2ccccc2)CC1)Nc1ccccc1	1%	10µM*	-27	?	?	2%
O=C(NCCOc1ccc(F)cc1)C1CCC(=O)N(CCc2ccccn2)C1 (stereo not drawn)	-25%	19%	.	9%	?	7%
CCO[C@H]1OC(C(=O)NCc2ccccc2)=C[C@@H](c2ccc(Br)cc2)[C@@H]1CCCO	-1%	?	29	-27%	?	3%
COc1cccc(CN2CCNC(=O)C2CC(=O)NCCCN2CCCC2=O)c1 (stereo not drawn)	18µM*	-2%	-23	28%	-33%	4%
COc1cccc(CNC(=O)Cc2ccc(NC(=O)N3CCSc4ncccc43)cc2)c1OC	7%	.	0	.	.	.
Cc1ccc(OCCN2CCN(c3nc(NCc4ccco4)c4ccccc4n3)CC2)cc1	-17%	?	-22	11µM*	3%	1%
C[C@@H]1CN(S(=O)(=O)C(C)(C)C)[C@H](CCO)/C1=C\CCO	.	.	16	.	.	.
Cc1ccc(S(=O)(=O)N2CCC(C(=O)OC(C)C(=O)NCc3ccccc3)CC2)cc1C (stereo not drawn)	0%	4%	-9	17%	?	-3%
Cc1ccc(NC(=O)C2CCCN(c3ncnc4c3nc3n4CCCCC3)C2)c(Br)c1 (stereo not drawn)	6%	.	1	.	.	.
COc1ccc(-n2c(=O)c3ccccc3n(Cc3ccc(F)cc3Cl)c2=O)cc1OC	3%	.	26	.	.	.
CC(C)(C)C(=O)N(Cc1ccc(Cl)cc1)c1cnccn1	-5%	3.3µM*	-64*	?	5.2µM*	-1%
O=C(Nc1ccc(Cl)cc1)c1cc(S(=O)(=O)NC2CCCCCC2)ccc1F	16%	.	-67*	.	.	.
CCc1ccc(NC(=O)CSc2nc3ccccc3c(=O)n2CCCN2CCC(C)CC2)cc1	-1%	?	-108*	?	-8%	0%
O=C(CN1C(=O)c2cccnc2Oc2ccc(Cl)cc21)NCCCc1ccccc1	1%	?	-34	11µM*	77%	6%
CCOc1ccc(NC(=O)Cn2c(=O)n(CCCCC(=O)NCc3ccc4c(c3)OCO4)c(=O)c3ccccc32)cc1	-1%	.	-76*	.	.	.
Cc1ccc(C(CC(=O)c2ccc(Cl)cc2)C(=O)O)cc1 (stereo not drawn)	-3%	4%	-3	30%	11%	0%
CCC(=O)N(CCC(Cc1ccccc1)c1ccco1)Cc1ccco1 (stereo not drawn)	?	?	?	?	-16%	0%
Cn1cccc1-c1cc(C(=O)N/N=C/c2ccc(Cl)cc2)[nH]n1	-5%	-23%	1	?	492%	-16%
CCOc1cc(NC(=S)Nc2ccccc2)c(OCC)cc1NC(=O)c1ccccc1	-2%	?	16	?	8.3µM*	2%
C#CCOCCOCCOCCNc1nc(N2CCN(C(=O)CCCCCCCCCCNC(=O)[C@H](CCCCN)n3cc(C)nn3)CC2)nc(N2CCN(C(=O)CCCCCCCCCCNC(=O)[C@@H]([C@H](C)CC)n3cc(CCCCCN)nn3)CC2)n1	25µM*	3.3µM*	.	22µM*	4.1µM*	-4%
CC(=O)N1CCc2cc(S(=O)(=O)NC(CC(C)C)C(=O)NCc3ccccc3Cl)ccc21 (stereo not drawn)	-5%	.	-27	.	.	.
